{"source": "PubChem BioAssay AID1224856", "about": "(National Center for Advancing Translational Sciences (NCATS), 2016)", "note": "Inconclusive results are not listed. Entries that show only a call come without a potency. Calls of active or inactive are those of the source. The call rests on the fitted dose curve; in most records, active means well fitted curve in the direction sought with a large enough effect; inconclusive means small, poorly fitted or top-dose-only effect, or another doubt; inactive means no such curve, though single readings can be large or run the other way.", "data": [{"assay": "Cell viability assay for measurement of the protective activity of small molecules against cell death caused by Zika virus infection in human astrocytes", "conditions": "human astrocytes ZIKV-induced death, ATP luminescence, 72 h; series mostly up to 46.1 µM", "text": "National Center for Advancing Translational Sciences [NCATS] Johns Hopkins University School of Medicine Florida State University Assay Overview: Zika virus infection causes cell death in certain cell types including human neural progenitor cells (hNPCs), astrocytes, and astrocytoma cell line (SNB-19). This cell viability assay measures the ATP content (level) in human astrocytes using a luminescence readout that is proportional to viable cell numbers. Decrease in the luminescence signal after Zika virus infection indicates the cell death caused by Zika virus. Small molecule inhibitors […] the decreased luminescence signal after Zika virus infection, indicating the protective effect of that small molecule on the cell death caused by Zika virus infection. This observed protective effect of small molecules against Zika virus induced cell death may result from inhibition of virus replication or cellular response to the virus infection.\nAssay Protocol Summary: The medium for astrocytes contains AM basal medium (ScienCell, Cat.# 1801), AGS (ScienCell, Cat.# 1801), 10% FBS, and 1% Pen/Strep. The ATP content assay kit (PerkinElmer, Cat.# 6016731) was used to determine cell viability. The reagent was reconstituted and prepared as described by the manufacturer. Cells were seeded in 384- or 1536-well assay plates and cultured at 37 C with 5% CO2 for 16 to 20 hours. The typical cell seeding density in the 1536-well plate assay is 350 cells/well in 3 ul medium for astrocytes in the tissue cultured treated/PDL coated plates. Compounds were added to cells and incubated for one hour before addition of ZIKV solution to cells (2 FFU/cell). After incubation at 37 C with 5% CO2 for 72 hours, the reagent mixture of the ATP content assay kit was added to each well, followed by incubation at room temperature for 10 minutes. The luminescence intensity of the assay plates was measured using a ViewLux plate reader (PerkinElmer). […] The percentage inhibitions of the decreased cell viability by small molecule inhibitors were then calculated.", "values": [{"smiles": "CC(O)=C(C#N)C(=O)Nc1ccc(C(F)(F)F)cc1", "Potency": "inactive"}, {"smiles": "O=c1oc2cc(O)ccc2s1", "Potency": "inactive"}, {"smiles": "CC(C)N[C@@H]1CCn2c(=O)[nH]c3cccc(c32)[C@@H]1O", "Potency": "inactive"}, {"smiles": "NC(N)=NN=C(/C=C/c1ccc([N+](=O)[O-])o1)/C=C/c1ccc([N+](=O)[O-])o1", "Potency": "inactive"}, {"smiles": "C/C(=N\\O)c1ccc(OCC(=O)N2CCCCC2)cc1", "Potency": "inactive"}, {"smiles": "CC=CC[C@@H](C)C(=O)[C@H]1C(=O)N[C@@H](C(C)C)C(=O)N(C)CC(=O)N(C)[C@@H](CC(C)C)C(=O)N[C@@H](C(C)C)C(=O)N(C)[C@@H](CC(C)C)C(=O)N[C@@H](C)C(=O)N[C@H](C)C(=O)N(C)[C@@H](CC(C)C)C(=O)N(C)[C@@H](CC(C)C)C(=O)N(C)[C@@H](C(C)C)C(=O)N1C", "Potency": "inactive"}, {"smiles": "O=C(Oc1ccccc1)c1cccc(C(=O)Oc2ccccc2)c1", "Potency": "inactive"}, {"smiles": "c1ccc2[nH]c(-c3cscn3)nc2c1", "Potency": "inactive"}, {"smiles": "CCCSc1ccc2nc(NC(=O)OC)[nH]c2c1", "Potency": "inactive"}, {"smiles": "O=C(O)[C@H](CC(=O)N1C[C@@H]2CCCC[C@H]2C1)Cc1ccccc1", "Potency": "inactive"}, {"smiles": "Cc1cc(O)c2ccccc2c1O", "Potency": "inactive"}, {"smiles": "C[C@H](NC(=O)C(=O)Nc1ccccc1C(C)(C)C)C(=O)N[C@@H](CC(=O)O)C(=O)COc1c(F)c(F)cc(F)c1F", "Potency": "3.88 µM (active)"}, {"smiles": "COc1ccc(-c2coc3cc(O)ccc3c2=O)cc1", "Potency": "inactive"}, {"smiles": "CCN(CC)c1ccc(C(=C2C=CC(=[N+](CC)CC)C=C2)c2cc(S(=O)(=O)O)ccc2S(=O)(=O)[O-])cc1", "Potency": "inactive"}, {"smiles": "CC(C(=O)O)c1ccc(C(=O)c2ccccc2)s1", "note": "(stereo not given)", "Potency": "inactive"}, {"smiles": "N[C@H](CSC(c1ccccc1)(c1ccccc1)c1ccccc1)C(=O)O", "Potency": "inactive"}, {"smiles": "O=C(Nc1ncc([N+](=O)[O-])s1)c1cccs1", "Potency": "inactive"}, {"smiles": "O=C(/C=C/c1ccc(O)cc1)c1ccc(O)cc1O", "Potency": "inactive"}, {"smiles": "Nc1ccc(N=Nc2ccccc2)c(N)n1", "Potency": "inactive"}, {"smiles": "[O-][n+]1ccccc1SSc1cccc[n+]1[O-]", "Potency": "inactive"}, {"smiles": "NC1CCC(Nc2nc(Nc3ccc(C(=O)N4CCCCC4)cc3)c3ncn(-c4cccc(F)c4)c3n2)CC1", "note": "(stereo not given)", "Potency": "inactive"}, {"smiles": "C=CCCCCCCCCC(=O)O", "Potency": "inactive"}, {"smiles": "O=S(=O)(CC1CS1)c1ccc(Oc2ccccc2)cc1", "note": "(stereo not given)", "Potency": "inactive"}, {"smiles": "O=C(OCc1ccccc1)c1ccc(O)cc1", "Potency": "inactive"}, {"smiles": "O=c1c(-c2ccc(O)cc2)coc2cc(OC3O[C@H](CO)[C@H](O)[C@H](O)[C@H]3O)cc(O)c12", "note": "(stereo not given in full)", "Potency": "inactive"}, {"smiles": "CCCCCCCC/C=C/C(=O)O", "Potency": "inactive"}, {"smiles": "O=S(=O)(O)c1ccc2nc(-c3ccccc3)[nH]c2c1", "Potency": "inactive"}, {"smiles": "O=C(C=CC=Cc1ccc2c(c1)OCO2)N1CCCCC1", "Potency": "inactive"}, {"smiles": "CC(C)(C)OC(=O)CN(Cc1ccc(Cl)cc1)Cc1ccc([N+](=O)[O-])s1", "Potency": "inactive"}, {"smiles": "O=C(O)Cc1ccc(-c2ccccc2)cc1", "Potency": "inactive"}, {"smiles": "Oc1ccc([C@H]2CNCc3c2ccc(O)c3O)cc1O", "Potency": "inactive"}, {"smiles": "CN(C)c1cc(NC(=O)CNC(C)(C)C)c(O)c2c1C[C@@H]1C[C@H]3[C@H](N(C)C)C(=O)C(C(N)=O)=C(O)[C@@]3(O)C(=O)C1=C2O", "Potency": "inactive"}, {"smiles": "Cc1cccc(/C=C/c2ccccc2)n1", "Potency": "inactive"}, {"smiles": "O=c1cc(-c2ccccc2)oc2cc(O)c(O)c(O)c12", "Potency": "inactive"}, {"smiles": "CN(C)c1ccc(N=NS(=O)(=O)O)cc1", "Potency": "inactive"}, {"smiles": "CC(C)[N+](C)(CCC(C(N)=O)(c1ccccc1)c1ccccc1)C(C)C", "Potency": "inactive"}, {"smiles": "CNC(=O)c1ccccc1Sc1ccc2c(/C=C/c3ccccn3)n[nH]c2c1", "Potency": "inactive"}, {"smiles": "CCCCCNC(=O)N1CCC(CN(Cc2ccc(Cl)cc2)Cc2ccc([N+](=O)[O-])s2)C1", "note": "(stereo not given)", "Potency": "inactive"}, {"smiles": "Cc1c(C(=O)O)c(O)cc2c1C(=O)c1c(O)c([C@@H]3O[C@H](CO)[C@@H](O)[C@H](O)[C@H]3O)c(O)c(O)c1C2=O", "Potency": "inactive"}, {"smiles": "CC1(C)Cc2c(sc(NC(=S)NC(=O)c3ccccc3)c2C(=O)O)CO1", "Potency": "inactive"}]}]}
